Source: PubChem BioAssay (several laboratories)
PfHsp40 rescue – restores yeast growth despite PfHsp40 toxicity | growth rescue, % at 12.5 µM | S. cerevisiae expressing PfHsp40, growth rescue, ATP luminescence | hit rate 0.68% among 340,000; in the data active = growth rescue above about 28%, passing the limit was not always enough;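 also: yeast W303a lacking pdr1 and pdr3 grown in galactose medium; growth measured after three days at 30 °C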
Sa RN4220 lethal – kills Staphylococcus aureus RN4220. S. aureus RN4220 growth, OD600, 16 h. inhibition, % (test concentration not listed). hit rate 0.33% among 330,000. AID 1259311; in the data active = inhibition above about 85%;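 also: plate controls were untreated cells for no effect and reference antibiotic for full effect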
Mtb bLac sens – beta-lactam sensitization of Mtb H37Rv. M. tuberculosis H37Rv growth with meropenem, percent inhibition. inhibition, % at 25 µM. hit rate 0.27% among 330,000. AID 434955; call rule not given here;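 also: growth measured after seven days incubation then overnight dye step; 0% = bacteria only wells and 100% = bacteria with antibiotic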
Sa ugtP lethal – kills S. aureus RN4220 lacking UgtP; growth inhibition, % (no concentration beside the values); hit rate 0.54% among 330,000; S. aureus RN4220 ugtP deletion, OD600 growth, 16 h; in the data active = growth inhibition above about 68%;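 also: plate controls were untreated wells for no effect and antibiotic for full effect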
BH1578 lux ind – quorum light induction in luxS cqsA deficient V. cholerae; V. cholerae BH1578 lux reporter, luminescence, 6 h; activation, % at 18.7 µM; hit rate 0.16% among 350,000; AID 588436; in the data active = activation mostly above about 9.7%, no sharp cut-off
Active calls of the source: *; i = inactive; ? = inconclusive; / = no result shown; + = active, no number; ! = not active in a repeat. Shown are actives, neighbours in structure and some others; about 1.2% of the full set was active somewhere.

SMILES	PfHsp40 rescue	Sa RN4220 lethal	Mtb bLac sens	Sa ugtP lethal	BH1578 lux ind
NC1=NC[C@@H](Cc2ccc(O)cc2)N1CCC12CC3CC(CC(C3)C1)C2	48*	/	-2	/	i
O=C(CS(=O)c1ccccc1[N+](=O)[O-])Oc1ccc(Br)cc1 (stereo unspecified)	68*	0	5	3	0
Clc1ccc2c(NN=Cc3ccccc3Br)ccnc2c1	/	98*	/	99*	/
N/C(=N\N=Cc1ccc(Br)cc1)NN=Cc1ccc(Br)cc1	/	101*	/	100*	/
CN=C(Nc1ccc(Br)cc1)SC1CC(=O)N(c2ccc(OC)cc2)C1=O (stereo unspecified)	43*	-17	10	-11	0
O=C(Nc1cccc(NC(=O)c2ccccc2)n1)c1ccccc1	6	96*	-1	31	1
CSCC[C@H](N)C(=O)NC[C@H]1O[C@@H](n2cnc3c(N)ncnc32)[C@H](O)[C@@H]1O	39*	3	/	10	i
C[C@@]12C(=O)Nc3ccccc3C(=O)N1C1c3cc(Br)ccc3OCC1C2c1ccccc1 (stereo partly specified)	/	-12	/	-2	/
Cc1[nH]n(-c2ccccc2)c(=O)c1C(=O)c1ccc(Cl)cc1	96*	27	85	17	i
CC(=NNc1nc2ccccc2[nH]1)c1ccc([N+](=O)[O-])cc1	/	1	/	2	/
Nc1nc(-c2ccccc2)c(N=Nc2ccccc2Cl)s1	1	1	22	31	0
Cc1[nH]n(-c2ccc(Br)cc2)c(=O)c1C=NNC(=O)c1ccccc1	/	94*	/	97*	/
c1ccc(CNc2nc(-c3ccccc3)nc3ccccc23)cc1	0	-17	86	-8	i
ON=C1c2ccccc2-c2ccc(Br)cc21	5	/	/	/	i
Cc1cccc(N2C(=O)N3C(c4ccc(F)cc4)C4C(=O)N(C5CCCCC5)C(=O)C4[C@]3(Cc3ccc(Cl)cc3)C2=O)c1 (stereo partly specified)	/	1	/	-18	/
O=C(Nc1ccc(Cl)c(Cl)c1)N1CCC(N2CCCCC2)CC1	0	-15	-13	-4	+
CCCCCCCCOC(=O)C[N+](C)(C)C/C=C(/C)Cl	-1	2	6	6	0
CCN1C(=O)C2C(c3ccc(-c4ccccc4)cc3)N3CCCC[C@@]3(C(=O)OC)C2C1=O (stereo partly specified)	/	3	/	3	/
CC(=NNC(=S)Nc1c(C)cccc1C)c1ccc(OC(F)F)cc1	/	7	/	-5	/
O=[N+]([O-])c1ccc(O)c(C=Nc2ccc3nc(-c4ccccc4)[nH]c3c2)c1	0	88*	10	66	0
O=C1NCC(Cc2ccccc2)N(CC2CCCCC2)C1=O (stereo unspecified)	/	8	/	-2	/
O=C(CCC1CCCC1)NC(Cc1ccc(O)cc1)C(=O)O (stereo unspecified)	/	5	/	3	/
CCc1n[nH]c(=S)n1N=Cc1c(C)nn(-c2ccccc2)c1Cl	/	5	/	7	/
O=C(Nc1ccccc1OC(F)F)c1ccc(Br)o1	-1	0	8	3	32*
Cc1ccc(C(=O)NC(=Cc2cccnc2)C(=O)NCc2ccco2)cc1	/	8	/	6	/
SMILES	PfHsp40 rescue	Sa RN4220 lethal	Mtb bLac sens	Sa ugtP lethal	BH1578 lux ind
CCNc1cc(O)ccc1C	77*	/	-2	/	0
COc1cc2c(cc1O)C1Cc3cc(O)c(OC)cc3C(C2)N1C (stereo unspecified)	/	5	/	0	/
CCC(C)Sc1ccc(-c2nc3ccccn3c2NCc2ccccc2)cc1OC (stereo unspecified)	89*	3	95	3	0
c1ccc(N=Nc2ccc3cccccc2-3)cc1	7	15	72	95*	-1
O=C(NCc1ccccc1)C1=CC(C2CCCCC2)CC(OCc2ccc(CO)cc2)O1 (stereo unspecified)	/	-4	/	1	/
CCCCNc1c(-c2cccc(-c3ccc(OC)cc3)c2)nc2ccc(C)cn12	232*	17	98	34	i
CCOc1ccc(NC(=O)CC(C)=NNC(=O)COc2ccc(Br)cc2C)cc1	/	-1	/	2	/
O=Cc1cc(N=Nc2ccccc2Cl)ccc1O	211*	68	73	78	0
O=C(c1ccccc1F)N1CCN(S(=O)(=O)c2ccc3ccccc3c2)CC1	30*	1	7	7	0
O=C(OCC(=O)c1c[nH]c2ccccc12)c1ccc([N+](=O)[O-])s1	-5	85	100	101*	0
O=C(O)C1Cc2[nH]cnc2C(c2ccc(F)cc2)N1 (stereo unspecified)	61*	3	6	5	i
Cc1cccc(CN(C)CCc2ccccn2)c1	0	2	0	6	i
COc1ccc(C(=O)Nc2cccc([N+](=O)[O-])c2)cc1Br	0	-1	9	-21	1
Cc1ccc(S(=O)(=O)N(C(=O)c2ccncc2)c2ccc(OC(=O)c3ccncc3)cc2)cc1	372*	7	4	2	0
N#C/C(=C\c1ccc([N+](=O)[O-])o1)c1nc2ccccc2[nH]1	/	100*	100	100*	/
O=C(NNC1=C(C(=O)C(F)(F)F)CCC1)c1ccc(Br)cc1	6	101*	52	100*	i
CCCC(CNC)NCC(Cc1ccccc1)NCCCCc1ccccc1 (stereo unspecified)	/	0	/	-29	/
COc1ccccc1-c1nnn(CC#N)n1	1	3	-7	2	20*
O=C(NNC1=C(C(=O)C(F)(F)F)CCC1)c1ccccc1O	?	100*	86	101*	0
COc1ccc(-n2c(SCc3ccc([N+](=O)[O-])cc3)nnc2-c2ccccc2)cc1	4	5	11	36	0
CN1C(=O)C2C(C1=O)C(c1cccc(Br)c1)N1C(=O)c3ccccc3NC(=O)C21 (stereo unspecified)	/	5	/	-8	/
Oc1ccc(C(=S)N2CCCCC2)cc1	1	-10	-12	-10	/
Cc1ccnc2c1ccc1cccnc12	1	-6	/	6	-1
CC1C(OC(=O)CCC(=O)NC(C)(C)CO)O[C@H]2OC3(C)CC[C@H]4[C@H](C)CCC1C24OO3 (stereo partly specified)	122*	/	3	/	0
O=C(c1ccc(Cl)cc1)C(CN1CCCC1)c1ccccc1 (stereo unspecified)	-1	67	100	87*	-1
COc1ccc(C2CC=C(C(=O)O)C(c3ccccc3)N2S(=O)(=O)c2ccccc2C)cc1 (stereo unspecified)	/	20	/	14	/
COc1ccc2[nH]c3c(c2c1)CCN1C(=O)N([C@@H](C)C(=O)NCCc2ccc(F)cc2)C(=O)[C@]31C	58*	-2	5	-1	0
CC(C)=CCc1c(O)cc2c(=O)c3ccc(O)cc3oc2c1O	147*	-3	-8	35	-1
CN1CC2C3C(=O)N(C)C(=O)C3[C@](C)(C1=O)N2C(=O)c1ccc(Cl)cc1 (stereo partly specified)	/	7	/	10	/
C(C#CCCCCCCCCC[n+]1ccccc1)#CCCCCCCCCC[n+]1ccccc1	?	100*	100	101*	0
